# USP2a block: USP2a (human) protease inhibition; O75604; USP2 core, Ub-CHOP2 coupled fluorogenic reporter, 485/531; Potency, µM (titrated, usually from 38.3 µM), inactives show top-dose activity change, negative = inhibition, actives largely listed as inhibitors; 330,000 tested, 0.01% active; AID 463254;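 also: plate controls were DMSO wells for no effect and full inhibition by NEM control for full effect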
# Target sequence (O75604 whole entry, looked up): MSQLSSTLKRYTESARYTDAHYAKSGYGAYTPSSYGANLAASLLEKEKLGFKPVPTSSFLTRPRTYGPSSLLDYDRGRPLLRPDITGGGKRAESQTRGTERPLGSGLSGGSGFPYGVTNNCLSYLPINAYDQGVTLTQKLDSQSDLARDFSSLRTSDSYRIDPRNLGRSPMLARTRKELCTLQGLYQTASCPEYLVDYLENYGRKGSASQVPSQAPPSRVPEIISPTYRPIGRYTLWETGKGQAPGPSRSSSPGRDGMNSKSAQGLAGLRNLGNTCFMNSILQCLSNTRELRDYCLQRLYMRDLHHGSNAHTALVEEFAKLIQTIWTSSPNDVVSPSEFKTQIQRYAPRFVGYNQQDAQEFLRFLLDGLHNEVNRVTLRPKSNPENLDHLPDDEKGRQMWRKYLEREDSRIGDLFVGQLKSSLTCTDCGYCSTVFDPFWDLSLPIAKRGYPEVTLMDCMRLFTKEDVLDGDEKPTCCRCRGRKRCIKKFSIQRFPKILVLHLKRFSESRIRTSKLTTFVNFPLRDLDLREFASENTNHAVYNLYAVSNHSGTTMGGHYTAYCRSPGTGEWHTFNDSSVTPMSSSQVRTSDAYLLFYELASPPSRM
#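 Deubiquitinase activity read as fluorescence (485/531 nm) after Ub-CHOP2 cleavage activates the enterokinase reporter on its substrate; USP2 core 10nM, Ub-CHOP2 and substrate 25nM each, 30min compound preincubation then 60min RT; data normalized to NEM, curves fitted.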
# ClpP mod: qHTS Assay for Activators of ClpP | purified B. subtilis ClpP, FRET peptide cleavage, 20 min | Potency, µM (titrated, usually from 57.5 µM), for the others: top-dose activity change, negative = active | AID 651965, 2013 | 340,000 tested, 1.9% active; active = well fitted falling curve with a large enough effect; inconclusive = small, poorly fitted or top-dose-only effect; inactive = no such curve, though single readings can be large or run the other way; also: the source files actives as falling curves though it sought activators and does not explain the sign; nearly all actives have a fitted effect of over 65% in size
#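 FRET quenching reversal measured ClpP activation: 10 microg/mL B. subtilis ClpP at pH 8 with the FRET-FV decapeptide, read at 430 nm after 320 nm excitation. The 20-min minus 0-min signal was scaled between DMSO/no-enzyme wells and ADEP (5.8 microM final).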
# Eya2 inh: blocks the phosphatase activity of human Eya2. AID 488837. recombinant Eya2, OMFP fluorescence dephosphorylation (OMFP is methylfluorescein phosphate). Potency, µM (highest dose often 76.9 µM), inactives show at the highest dose activity, negative = inhibition, hits mostly inhibitors. 330,000 tested, 0.006% active. O00167; also: % is scaled to controls: 0 for no effect and ±100 for the full control effect
#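 Eya2 (0.2 uM) preincubated 10 min at ambient with compound, then OMFP substrate added at 50 uM; 10 min reaction in 50 mM HEPES pH 7.5, 50 mM NaCl, 5 uM MgCl2, 0.05% BSA, 1 mM DTT. Fluorescence read at Ex 485/Em 525 nm.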
# GALK inhibitor: blocks human galactokinase activity; AID 1868; Potency, µM (top dose mostly 57.5 µM), for inactives: at the top dose activity change, negative = inhibition, most hits filed as inhibitors; 270,000 tested, 0.007% active; P51570; Purified GALK, Kinase-Glo residual ATP luminescence; also: % is scaled to controls: 0 for no effect and ±100 for the full control effect
#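 ATP-depletion format; final 35 uM ATP, 100 uM D-galactose, 5 nM enzyme; pH 8.0 HEPES/Mg2+ buffer; 60 min RT; luminescence read 10 min after detection reagent.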
# Active calls of the source: *; u = inconclusive; x = no result given. Many of the other results were omitted from the sample, so hits are more common in it than they were. Unless noted, calls follow the shape of the dose curve; as a rule, active = well fitted inhibition curve with a large enough effect; inconclusive = small, poorly fitted or top-dose-only effect, or effect the other way; inactive = flat fitted curve, though single readings scatter. Potency is read from the fitted curve at half-maximal effect.
SMILES,USP2a block,ClpP mod,Eya2 inh,GALK inhibitor
FC(F)(F)c1cccc(Oc2nc(-c3ccccc3)nnc2C(F)(F)F)c1,-1.6%,1.3%,-12.8%,3.4%
CC(C)Nc1nc(Nc2ccc(Cl)cc2F)c2sccc2n1,x,-6.2%,x,x
Nc1c(C(=O)OCC2CCCO2)c2nc3ccccc3nc2n1C1CCCCC1 (stereo not given),-1.9%,14.1µM*,-20.8%,-4.1%
O=C(Nc1ccc(O)c(-c2nc3ccccc3s2)c1)c1cccs1,0.0%,28.2µM*,-0.6%,-0.1%
CCOC(=O)COc1ccc2c3c(c(=O)oc2c1C)CCC3,1.7%,12.6µM*,15.3%,-0.4%
Cc1ccc2c(CN3CCN(S(=O)(=O)c4ccc(Cl)cc4)CC3)cc(=O)oc2c1C,1.6%,14.1µM*,10.9%,x
O=C(NCCc1ccccc1)c1ccccc1NC(=O)C1CC=CCC1C(=O)O (stereo not given),0.9%,-13.8%,2.0%,2.1%
COCCNC(=O)C1CCCN(c2nn3c(=O)cc(C)nc3s2)C1 (stereo not given),2.7%,-4.5%,-1.8%,1.3%
Cc1ccc(CN2CCN(Cc3c(C)nn(-c4ccc(F)cc4)c3C)CC2CCO)o1 (stereo not given),1.0%,0.8%,-28.2%,-2.3%
Cc1nn(C)c2c1c(-c1ccccc1)cc(=O)n2Cc1ccccc1Cl,x,28.2µM*,x,x
CSC1=NC(NCCCO)c2c(sc3c2CC(C)(C)OC3)N1 (stereo not given),-1.0%,11.2µM*,-1.9%,0.8%
O=C(NCCCOc1cccc(CN2CCCCC2)c1)c1ccc(Cl)c(Cl)c1,3.3%,15.8µM*,-11.9%,x
COc1ccc(C(=O)OCc2cc(=O)oc3cc(C)ccc23)cc1S(=O)(=O)N1CCOCC1,x,-9.6%,x,x
O=C(N/N=C/c1cccs1)c1cccc2cc[nH]c12,2.5%,-3.5%,25.1µM*,-1.5%
COc1cccc(-n2c(=O)c3sc4ccccc4c3n(CC(=O)Nc3cccc(Cl)c3)c2=O)c1,x,3.8%,x,x
C=CCOC(=O)COc1ccc2c(C)c(C)c(=O)oc2c1,-0.6%,12.6µM*,9.2%,0.8%
COc1ccc(CCNS(=O)(=O)c2c(C)nc3sc(C)cn3c2=O)cc1OC,x,0.1%,x,x
COc1ccc2[nH]c(=O)c(CN(CCO)C(=O)c3ccccc3F)cc2c1,0.5%,20µM*,5.5%,2.2%
Cc1cc(C)cc(N2C(=O)N(c3ccccc3C)C3CS(=O)(=O)CC32)c1 (stereo not given),2.1%,1.1%,12.1%,-0.5%
NC(=O)c1ccc2[nH]ccc2c1,x,x,0.5%,x
Cc1cc(F)ccc1NCc1cccnc1,0.9%,-0.9%,-3.3%,-1.9%
CCn1c(COc2cccc3cccnc23)nnc1SCC(=O)OC,-1.0%,-22.0%,-0.1%,-0.9%
Clc1ccc(-c2cn3cc(Cl)ccc3n2)cc1,-1.4%,u,u,-1.6%
Cc1c(Cl)cccc1NC(=O)C1C2C=CC(C2)C1C(=O)O (stereo not given),4.7%,-0.6%,u,-3.5%
O=C(NCc1ccccc1)c1ccc(NC(=O)N2CCSc3ncccc32)cc1,x,31.6µM*,x,x
SMILES,USP2a block,ClpP mod,Eya2 inh,GALK inhibitor
COc1ccc(CCN2C(=NC(=O)C(C)C)SC3CS(=O)(=O)CC32)cc1 (stereo not given),-0.6%,x,-7.5%,-0.4%
Cc1ccc2cccc(SCC(=O)NCC#N)c2n1,-1.0%,28.2µM*,-0.7%,2.9%
CC(C)c1nc(N2CCOCC2)c(C#N)c2c1CCCC2,0.2%,31.6µM*,6.0%,-1.3%
O=C(C1CCCN(Cc2ccccc2[N+](=O)[O-])C1)N1CCCC1 (stereo not given),0.5%,28.2µM*,-22.8%,x
O=C(Nc1ccccc1)C12CC3CC(C1)CC(n1cnc([N+](=O)[O-])n1)(C3)C2,0.1%,-1.1%,7.2%,2.4%
c1ccc(Nc2ccc3c4c(cccc24)CC3)cc1,-1.0%,11.2µM*,-1.3%,0.2%
Nc1c(C(O)(C(F)(F)F)C(F)(F)F)ccc2ccccc12,3.0%,28.2µM*,6.8%,1.0%
Cc1ccc(S(=O)(=O)N2CCN(c3nc(-c4cncn4C)nc4ccccc34)CC2)cc1,x,31.6µM*,x,x
CCN(CC(=O)NCc1cccs1)C(=O)c1cccc(S(=O)(=O)NC)c1,3.5%,0.0%,11.8%,x
Cc1nc(N2CCOCC2)c(C#N)c2c1COC(C)(C)C2,3.4%,31.6µM*,3.8%,-2.4%
COc1ccc(-c2nc(-c3cccc(C)c3)no2)cc1OC,1.3%,25.1µM*,-6.9%,1.9%
COc1ccc(-c2csc(NC(=O)c3ccccc3NS(=O)(=O)c3ccc(C)cc3)n2)cc1,-3.1%,u,-1.6%,-4.5%
COc1ccc(S(=O)(=O)N2CCCC(C(=O)N3CCN(c4ccccc4)CC3)C2)cc1Cl (stereo not given),-2.7%,4.2%,11.3%,2.5%
COc1cc2cc(CN(Cc3cccs3)C(=S)Nc3ccc(C)cc3)c(=O)[nH]c2cc1OC,-9.6%,u,-3.6%,x
CC(C)(C)SCCNC(=O)c1ccc(Cl)c(S(=O)(=O)N2CCOCC2)c1,x,-0.4%,x,x
Nc1c(-c2ccccc2)n[nH]c1-c1ccccc1,2.4%,28.2µM*,-21.7%,0.0%
COc1ccc(Cn2ccc3nc(C)c(C(=O)Nc4cc(OC)c(OC)c(OC)c4)cc3c2=O)cc1,x,-1.0%,x,x
c1ccc2nc(-c3nc4ccccc4[nH]3)ccc2c1,-0.6%,31.6µM*,-7.0%,7.5%
CCOC(=O)c1cc(=O)n2c(nc3ccccc32)[nH]1,-1.4%,3.9%,-18.5%,x
CCOC(=O)Cn1c(=NC(=O)CN2C(=O)CCC2=O)sc2cc(S(N)(=O)=O)ccc21,1.5%,u,-4.1%,0.0%
O=c1c2c3nc4ccccc4nc3n(CC3CCCO3)c2ncn1CCc1ccccc1 (stereo not given),3.7%,4.47µM*,-21.6%,-3.5%
CCOC(=O)N1CCN(Cc2nc3ccc([N+](=O)[O-])cc3c(=O)n2-c2ccccc2F)CC1,1.1%,0.7%,-2.3%,-0.6%
N#Cc1ccc2ccn(CC(=O)NCc3ccccc3)c2c1,0.3%,25.1µM*,4.3%,-0.4%
Cc1ccccc1OCCC(=O)OCC(=O)Nc1ccc2[nH]c(=O)[nH]c2c1,1.9%,31.6µM*,-21.3%,x
Cc1nc2c(C(=O)NCc3ccc4c(c3)OCO4)cnn2c(C)c1Cc1ccc(F)cc1Cl,-7.6%,35.5µM*,-9.4%,2.5%
SMILES,USP2a block,ClpP mod,Eya2 inh,GALK inhibitor
COC(=O)Cc1[nH]nc2c1C(C1C=CCCC1)C(C#N)=C(N)O2 (stereo not given),-1.6%,7.08µM*,10.9%,1.9%
CCc1ccc(-n2nc(CO)c(C(=O)NCCOC)n2)cc1,x,12.6µM*,x,x
COc1ccccc1-n1c(N)c(C(=O)NCC2CCCO2)c2nc3ccccc3nc21 (stereo not given),1.4%,25.1µM*,8.4%,0.8%
CC(C)CC1=C/C(=C/c2ccc(-c3ccccc3)o2)C(=O)O1,-12.8%,25.1µM*,7.3%,x
CCN(CC(=O)NCc1cccs1)C(=O)c1cc(S(=O)(=O)N2CCOCC2)ccc1C,1.4%,-9.7%,9.4%,1.0%
CCCc1[nH][nH]c(=O)c1C(c1ccccc1)C(C#N)C#N (stereo not given),3.4%,-0.6%,-1.9%,-3.2%
O=C(NC12CC3CC(CC(C3)C1)C2)c1ccc(-c2ccc(Cl)cc2)o1,6.6%,31.6µM*,-15.1%,-1.0%

# High-throughput results as filed in PubChem BioAssay.
